Source: PubChem (several laboratories)
CF NFkB block: blocks PAF-induced NF-kB reporter in cystic fibrosis cells. AID 588850. inhibition, % at 5 µM. actives 0.86% (n = 360,000). KKLEB NF-kB-GFP reporter, GFP fluorescence overnight;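 active = at least 50% inhibition at 5 µM, scaled per plate between neutral and stimulator controls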;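 also: PAF is a Pseudomonas aeruginosa culture filtrate used as stimulus; plate controls were PAF-stimulated DMSO wells for no effect and unstimulated DMSO wells for full effect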
Mdm2-MdmX inh: human Mdm2/MdmX binding inhibition; SaOS-2 split-luciferase Mdm2/MdmX complementation, luminescence; actives 3% (n = 330,000); inhibition, % at 8 µM;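 active = inhibition of at least 50% at 8 µM in the primary screen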
Target sequence (O15151 whole entry, looked up): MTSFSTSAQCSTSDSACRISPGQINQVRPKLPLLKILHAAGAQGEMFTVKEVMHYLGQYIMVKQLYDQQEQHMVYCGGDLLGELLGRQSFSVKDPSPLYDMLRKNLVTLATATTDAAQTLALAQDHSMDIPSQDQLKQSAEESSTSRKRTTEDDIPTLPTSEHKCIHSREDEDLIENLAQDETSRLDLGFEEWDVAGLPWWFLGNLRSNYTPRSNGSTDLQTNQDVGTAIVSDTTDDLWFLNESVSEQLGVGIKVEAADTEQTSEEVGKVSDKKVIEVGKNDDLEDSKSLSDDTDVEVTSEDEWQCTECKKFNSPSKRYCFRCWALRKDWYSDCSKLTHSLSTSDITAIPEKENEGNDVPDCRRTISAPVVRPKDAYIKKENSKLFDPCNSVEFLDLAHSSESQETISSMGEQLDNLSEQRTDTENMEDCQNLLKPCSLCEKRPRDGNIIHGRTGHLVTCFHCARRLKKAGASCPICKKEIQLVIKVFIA
Target sequence (Q00987 whole entry, looked up): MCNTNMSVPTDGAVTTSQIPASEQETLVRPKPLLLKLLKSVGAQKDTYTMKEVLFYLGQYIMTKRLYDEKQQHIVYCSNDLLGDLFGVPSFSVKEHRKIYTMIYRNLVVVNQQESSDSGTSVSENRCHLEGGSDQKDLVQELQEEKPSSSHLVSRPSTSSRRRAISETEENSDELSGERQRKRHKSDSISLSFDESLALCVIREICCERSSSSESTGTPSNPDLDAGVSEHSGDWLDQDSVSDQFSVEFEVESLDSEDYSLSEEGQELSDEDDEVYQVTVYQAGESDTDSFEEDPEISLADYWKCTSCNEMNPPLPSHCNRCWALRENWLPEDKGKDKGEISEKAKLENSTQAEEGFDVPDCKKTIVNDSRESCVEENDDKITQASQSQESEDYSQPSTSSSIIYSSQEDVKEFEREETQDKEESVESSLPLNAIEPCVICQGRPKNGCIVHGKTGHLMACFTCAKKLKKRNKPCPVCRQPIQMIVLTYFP
Peg3 promoter: Peg3 promoter activity inhibition | HeLa PEG-Prom luciferase reporter, luminescence, overnight | inhibition, % at 20 µM | actives 1.7% (n = 360,000);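 active = inhibition of at least 50% at 20 µM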
KKLEB tox: reduces viability of KKLEB cystic fibrosis airway cells; KKLEB CF airway cells viability, ATPlite luminescence, overnight; hits give low values; cells stimulated with P. aeruginosa culture filtrate; activity change (cytotoxicity), % at 5 µM; actives 0.36% (n = 360,000);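 active = corrected activity change at or below -50% at 5 µM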
HSP90 refold inh: inhibitors of HSP90 luciferase refolding in rabbit reticulocyte lysate; luciferase refolding luminescence, 3 h; inhibition, % at 5.6 µM; actives 0.91% (n = 290,000); AID 1789;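 active = inhibition above the screen-wide mean plus 3 SD, computed separately per campaign, cut at about 16% in these data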;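 also: 0% = DMSO wells and 100% = 60 µM geldanamycin wells; inhibitors lower the luminescence because luciferase stays unfolded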
LGR2 antag: blocks bursicon-induced cAMP signaling via Drosophila LGR2; actives 0.35% (n = 380,000); HEK293 LGR2, CRE-luciferase, bursicon-stimulated, 4 h; inhibition, % at 9.99 µM; AID 720647;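 active = drop in luminescence signal, shown as inhibition above about 50% in the replicate tests, limit read from the data, passing the limit was not always enough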;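 also: agonist challenge used bursicon conditioned medium at about half maximal strength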
Active calls of the source: *; . = not tested or not shown. Compounds with a hit are over-represented: about 3.6% of the library has one in this group of screens.

SMILES | CF NFkB block | Mdm2-MdmX inh | Peg3 promoter | KKLEB tox | HSP90 refold inh | LGR2 antag
Cc1cc(C)c(S(=O)(=O)/N=C2/C=C(SCC(=O)O)C(=O)c3ccccc32)cc1C | 56* | 36 | 2 | -4 | 8 | .
Cc1ccc2nc(NC(=O)COC(=O)c3ccncc3)sc2c1 | 6 | -25 | -152 | 2 | 1 | -34
O=C1C=CC(=O)N1c1ccc(O)cc1 | 12 | -22 | 110* | 1 | 1 | .
O=C1C(Cl)=C(N2CCCCC2)C(=O)C(Cl)=C1c1cnc(N2CCCCC2)s1 | 3 | 31 | 58* | -4 | 0 | .
C[C@@H]1CCCCO[C@H](CN(C)C(=O)C2CCCCC2)[C@@H](C)CN([C@@H](C)CO)C(=O)c2cc(NC(=O)Nc3cccc4ccccc34)ccc2O1 | . | . | . | . | . | -4
CC(C)(C)OC(=O)NCc1ccc(CNC(=O)c2[nH]cnc2C(=O)NC2CCN(C(=O)OC(C)(C)C)CC2)cc1 | 8 | 28 | 61* | -2 | . | .
CCCCN(C)CCCNC(=O)c1cc(-c2cccnc2)nc2ccccc12 | 7 | -24 | 4 | 1 | -1 | -10
C[C@@H]1CN([C@H](C)CO)C(=O)c2c(c3ccccc3n2C)-c2ccccc2CO[C@H]1CN(C)Cc1ccc(C(F)(F)F)cc1 | 10 | . | 59* | -8 | . | 13
COc1ccc(OCC(=O)N2CCN(c3nnc(-c4ccc(C)cc4)c4ccccc34)CC2)cc1 | 11 | 28 | 19 | -4 | 1 | 59*
Nc1cc(=O)[nH]c(SCCSc2cc(Cl)ccc2Cl)n1 | 8 | 43 | 54* | 1 | -3 | 1
Cc1cc(C(=O)CSc2nc(N)cc(=O)[nH]2)c(C)n1CC1CCCO1 (configuration not stated) | -8 | 18 | 4 | 1 | . | .
CC1C/C(=C\c2cccnc2)C(=O)/C(=C/c2cccnc2)C1 (configuration not stated) | 105* | . | 107* | -96* | 2 | 85*
CN1CCN(C(=O)C[C@H]2CC[C@@H]3[C@@H](COc4ccc(NC(=O)C5CCOCC5)cc4C(=O)N3C)O2)CC1 | . | . | . | . | . | -24
O=C(NC(c1ccc(F)cc1)c1cnccn1)C1CCN(CCOc2ccc(Cl)cc2Cl)CC1 (configuration not stated) | -6 | . | 0 | -8 | . | -6
CC(=O)Nc1cccc(NC(=O)CSc2ncc(C(=O)Nc3ccc(F)cc3)c(=O)n2C)c1 | 8 | -15 | -19 | -6 | . | -7
COCC(=O)Nc1ccc2c(c1)C(=O)N(C)[C@H]1CC[C@H](CC(=O)NCc3ccccc3F)O[C@H]1CO2 | . | . | . | . | . | -3
C[C@@H]1CN([C@@H](C)CO)C(=O)c2cc(-c3ccccc3F)cnc2O[C@H]1CN(C)C(=O)NC1CCCC1 | . | . | . | . | . | 2
COc1ncnc2c1oc1nc(CC(C)C)c3c(c12)CCCC3 | 12 | . | 9 | -6 | 1 | .
O=C(O)CSc1nc2sc3c(c2c(=O)n1-c1ccccc1)CCC3 | -5 | 9 | 0 | -3 | -5 | 8
CCOC(=O)COc1ccccc1/C=C\[N+](=O)[O-] | 81* | . | 110* | -29 | -2 | .
COc1ccc(CNCCc2ccc(Cl)cc2)cc1OCc1ccccc1 | 6 | 38 | 78* | -5 | 2 | .
Cc1nc(NC(=O)c2cccc(-c3cc4ccccc4oc3=O)c2)ccc1Br | 7 | 25 | 79* | -6 | -5 | -13
COc1ccc(/C(C)=N/Nc2ccc(C(=O)O)cc2)cc1OC | -9 | -4 | -173 | 33 | 26* | -55
C[C@@H]1CN([C@@H](C)CO)C(=O)c2cc(NS(=O)(=O)c3cccs3)ccc2O[C@@H]1CN(C)S(=O)(=O)c1ccc(Cl)cc1 | . | . | . | . | . | -9
CCNC(=O)Nc1ccc2c(c1)C(=O)N(C)[C@H]1CC[C@H](CC(=O)Nc3ccc(C)cc3)O[C@@H]1CO2 | . | . | . | . | . | -6
C[C@@H]1CN([C@@H](C)CO)C(=O)Cc2cc(NS(=O)(=O)c3ccccc3)ccc2O[C@H]1CN(C)S(=O)(=O)c1ccccc1 | . | . | . | . | . | 4
COc1ccc(NC(=O)c2ccc3c(c2)NC(=O)CS3)cc1 | 8 | 7 | -135 | -17 | . | 14
Cc1ccc(N=N/C(=C\O)C(=O)c2ccc(Cl)cc2)cc1 | 76* | 41 | 75* | -57* | 3 | -4
COc1ccc(C(C#N)=C2C=C(Cl)C(=NO)C=C2Cl)cc1 | 68* | . | -15 | 4 | . | -4
